# Screens: PubChem, National Center for Advancing Translational Sciences (NCATS)
# 12-LOX inh = ALOX12 (human) lipoxygenase inhibition. Potency, µM (highest dose often 108 µM), for inactives: at the top dose activity change, negative = inhibition, most hits filed as inhibitors. purified 12hLO, xylenol orange hydroperoxide absorbance. actives 1.1% (n = 580,000). AID 1671190; also: potency is read from the fitted curve at half-maximal effect
# Target sequence (P18054 whole entry, looked up): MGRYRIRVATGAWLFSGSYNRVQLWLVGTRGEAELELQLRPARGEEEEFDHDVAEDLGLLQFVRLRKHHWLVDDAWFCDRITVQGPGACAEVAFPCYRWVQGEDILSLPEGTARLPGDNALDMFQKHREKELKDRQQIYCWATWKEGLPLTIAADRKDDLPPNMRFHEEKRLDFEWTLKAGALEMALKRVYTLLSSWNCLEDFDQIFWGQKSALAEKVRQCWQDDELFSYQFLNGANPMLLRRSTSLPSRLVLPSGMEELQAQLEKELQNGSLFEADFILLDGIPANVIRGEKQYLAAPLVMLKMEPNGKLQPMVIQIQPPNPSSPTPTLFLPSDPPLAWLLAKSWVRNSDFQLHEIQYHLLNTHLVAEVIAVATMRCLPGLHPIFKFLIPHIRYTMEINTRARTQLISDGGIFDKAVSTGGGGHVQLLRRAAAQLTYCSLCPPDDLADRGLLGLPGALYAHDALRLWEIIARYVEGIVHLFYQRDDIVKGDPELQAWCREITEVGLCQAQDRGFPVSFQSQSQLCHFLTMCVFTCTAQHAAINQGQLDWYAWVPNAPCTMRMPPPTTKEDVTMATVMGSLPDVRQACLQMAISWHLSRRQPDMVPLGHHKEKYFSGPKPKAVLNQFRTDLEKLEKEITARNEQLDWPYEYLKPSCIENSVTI
#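 Hydroperoxide product was detected by ferrous iron/xylenol orange as the 573 to 405 nm absorbance ratio. Arachidonic acid at 40 uM (final) was turned over for 30 min at room temperature by 150 nM human 12hLO, pH 7.0 Hepes buffer, after 15 min compound preincubation.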
# IL1B secr inh = blocks inflammasome-driven IL-1 beta release; THP-1 LPS/ATP IL-1B secretion, AlphaLISA, 16 h; hits give low values; activity change, % at 57.5 µM; actives 4.7% (n = 360,000); AID 743279; in the data active = activity change below about -50%; inconclusive = mostly about -30% to -49%
#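 Secreted IL-1B measured by AlphaLISA bead assay after 16 h compound exposure of THP-1 cells; compounds (final up to 57.5 uM) added 1 h before LPS (250 ng/mL) and ATP (1.25 mM) stimulation; lower signal means less secretion.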
# HT1080 IDH1KD tx = HT-1080 IDH1 knockdown cell toxicity (counter line) | HT-1080 IDH1 knockdown viability, ATP luminescence, 48 h | Potency, µM (doses to about 46.1 µM), for inactives: top-dose activity, negative = toxicity, most hits filed as cytotoxic | AID 686971 | actives 2% (n = 360,000);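 also: potency is read from the fitted curve at half-maximal effect; 0% = DMSO wells and -100% = cell-free medium wells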
#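 IDH1KD HT-1080 cells, 750/well, RPMI + 5% FBS; compound pinned after 2 h settling; 48 h, 37 °C; CellTiter-Glo luminescence; % activity normalised to DMSO and no-cell wells; curves fitted, classed by r2 and efficacy.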
# HT1080NT lethal = kills 2HG-producing HT-1080-NT fibrosarcoma cells; HT-1080-NT fibrosarcoma viability, CellTiter-Glo ATP luminescence, 48 h; Potency, µM (doses to about 46.1 µM), without a hit: at the highest dose activity, negative = less viability, usual class: cytotoxic; actives 1.6% (n = 360,000);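 also: NT is the 2HG producing partner of a matched IDH1 knockdown line; potency is read from the fitted curve at half-maximal effect; 0% = DMSO-treated cells and -100% = media-only wells without cells; nearly all actives have a fitted effect of over 55% in size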
#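 Luminescent CellTiter-Glo readout after 48 hours of compound exposure at 37 degrees C defined viability of HT-1080-NT cells. Activity was normalized to DMSO wells and cell-free media wells; concentration-response curves were fitted and assigned curve classes.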
# DT40 TDP1 CPT = DT40-hTDP1 cell growth loss with CPT; chicken DT40 Tdp1-/-;hTDP1 cells + 20 nM CPT, ATP luminescence, 48 h; Potency, µM (titrated, usually from 46.2 µM), without a hit: top-dose activity change, negative = growth inhibition, hits mostly inhibitors; actives 12% (n = 420,000); AID 686979; also: potency is read from the fitted curve at half-maximal effect; nearly all actives have a fitted effect of over 55% in size
#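 Cell growth measured by CellTiter-Glo luminescence after a minimum 48 h, 37 C compound exposure with 20 nM CPT in Tdp1-knockout DT40 cells stably expressing hTDP1, seeded 400/well; qHTS titration format.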
# DT40 TDP1 no CPT = qHTS for Inhibitors of human tyrosyl-DNA phosphodiesterase 1 (TDP1): qHTS in cells in absence of CPT | actives 15% (n = 420,000) | DT40 Tdp1-/- hTDP1 cells, no CPT, ATP luminescence, 48 h | AID 686978, 2013 | Potency, µM (highest dose often 46.2 µM), for the others: at the top dose activity change, negative = growth inhibition, most hits filed as inhibitors; also: potency is read from the fitted curve at half-maximal effect; nearly all actives have a fitted effect of over 55% in size
#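 Cells were dispensed at 400 per well, compounds added by pin tool, plates incubated ≥48 hr at 37 °C, then CellTiter-Glo added for 30 min at room temperature before luminescence reading. Line: DT40 Tdp1-/- complemented with hTDP1; camptothecin omitted.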
# The depositor's hits bear a star; u = inconclusive; x = not tested or not shown; [ ] = remark or other dose. This is one part of a sample in which hits are shown more often than they occur. Unless noted, calls follow the shape of the dose curve; as a rule, active = well fitted curve in the direction sought with a large enough effect; inconclusive = small, poorly fitted or top-dose-only effect, or another doubt; inactive = no such curve, though single readings can be large; an effect the other way counts as inactive or inconclusive. Unless noted, % is scaled to controls: 0 for no effect and ±100 for the full control effect.
SMILES,12-LOX inh,IL1B secr inh,HT1080 IDH1KD tx,HT1080NT lethal,DT40 TDP1 CPT,DT40 TDP1 no CPT
CCOc1ccc(/C=C2\C(=O)c3ccccc3OC2c2ccccc2)cc1 (configuration not stated),-16.3%,-2.1,-26.3%,11.1%,u,18.4µM*
Cc1ccc(/C=N/Nc2ccc(S(=O)(=O)Nc3ccc(Cl)cc3)cc2[N+](=O)[O-])cc1,9.1%,x,x,x,x,x
COc1ccc2c3n(nc2c1)CCN=C3c1cc(Cl)c(N)c(Cl)c1,u,u,u,u,u,16.4µM*
S=C(Nc1ccccc1)Nc1ccc(Cl)cn1,x,0.0,-21.0%,20.2%,23.1µM*,5.8µM*
CCOC(=O)C1CCN(Cc2cn3c(-c4ccc(OC)cc4)nnc3s2)CC1,-2.8%,x,x,x,20.6µM*,u
CCCCNC(=S)N(C)/N=C/c1ccc(OCC(=O)Nc2c(C)cc(C)cc2C)c(OC)c1,-1.5%,-9.4,u,-27.1%,13µM*,8.2µM*
Cc1ccc(C)c(/C=C/C(=O)c2ccccc(=O)c2O)c1,20µM*,-63.9*,14.6µM*,u,10.3µM*,6.51µM*
COc1cc2sc3ccc(-c4ccc(CN5CCOCC5)cc4)cc3c(=O)c2cc1OC,7.3%,-2.8,19.2%,20.1%,18.4µM*,13µM*
C/C(=N\Nc1cc(-c2ccccc2)nc(-c2ccccc2)n1)c1ccc(O)c(C)c1,-2.7%,-27.1,23.1µM*,u,u,u
COc1ccc(C2C(C(=O)OCC3CCCO3)=C(C)NC3=C2C(=O)CC(c2ccco2)C3)cc1O (configuration not stated),8.91µM*,u,-10.5%,-7.2%,u,u
CCCn1nc(C(=O)N2CCSCC2)c2ccccc2c1=O,47.0%,x,x,x,x,x
CCOC(=O)CSc1ncnc2c1c(-c1ccccc1)cn2-c1ccc(OC)cc1,-4.0%,24.3,-2.7%,-6.5%,-2.6%,-10.1%
CC1=C(C(=O)OC(C)(C)C)C(c2ccc(Cl)cc2)C(C#N)=C(N)O1 (configuration not stated),-42.8%,x,x,x,x,x
Cc1cc(C)n(/N=C/c2ccc(C(C)C)cc2)c(=O)c1C#N,-9.8%,-17.9,15.2%,11.8%,u,8.2µM*
CC1CN(S(=O)(=O)c2cccc(C(=O)OCC(=O)NCc3ccccc3)c2)CC(C)O1 (configuration not stated),0.6%,13.5,0.7%,-2.2%,u,u
Cc1cccc(OCCn2nnc3ccccc32)c1C,-6.2%,-11.8,-2.8%,-0.7%,u,u
CCc1noc(C)c1C(=O)N1CCN(c2cccc(C)c2C)CC1,-20.2%,4.0,-0.6%,2.5%,u,14.6µM*
CCOC(=O)Cn1nnnc1C(CC)N(Cc1cccs1)Cc1cc2cc(C)ccc2[nH]c1=O (configuration not stated),0.0%,-7.9,-6.7%,-1.6%,u,u
O=C1N(C2CCCCC2)C[C@H]2CN(Cc3cccc(OC(F)(F)F)c3)CCN12,12.0%[176 µM],x,x,x,x,x
Cc1ccc(C)c(CSc2cn(CCNC(=O)c3cccs3)c3ccccc23)c1,-23.0%,x,x,x,u,23.1µM*
O=C(Nc1cccc(C(=O)N2CCCCC2)c1)c1ccccc1,-0.5%,-0.8,5.7%,u,3.8%,-2.0%
C=CCn1c(N2CCN(c3ccccc3)CC2)nc2c1c(=O)[nH]c(=O)n2C,8.6%,x,x,x,x,x
C=C1C[C@@]23CCC4[C@@](C)(CCC[C@@]4(C)C(=O)OC)C2CC[C@]1(OC(C)=O)C3 (some centres not stated),-4.1%,23.7,0.1%,-1.3%,18.4µM*,u
O=C(CCc1cc2n(n1)CCCNC2)N1CCCC1c1nc2ccccc2[nH]1 (configuration not stated),57.7%,x,x,x,x,x
COc1ccc(Cn2c3c(c(=O)n2Cc2ccccc2)CCN(Cc2c(C)noc2C)C3)cc1,-19.6%,x,x,x,x,x
SMILES,12-LOX inh,IL1B secr inh,HT1080 IDH1KD tx,HT1080NT lethal,DT40 TDP1 CPT,DT40 TDP1 no CPT
C[S+](=O)([O-])CCn1ncc2cc(OCc3cccc(-c4cccnc4)c3)ccc21,12.8%[176 µM],x,x,x,x,x
CCOc1cc(/C=C/c2ccc3cccc([N+](=O)[O-])c3n2)ccc1OCC(=O)N(C)C,8.9%,-0.4,-15.2%,4.5%,23.1µM*,u
C=C1CCC[C@]2(C)C[C@H]3OC(=O)C(CN4CCCCC4CO)[C@H]3CC12 (some centres not stated),-0.2%,x,u,u,4.61µM*,11.6µM*
CCCCCCN1CC(O)=C(c2ccccc2)C1=N,u,10.3,12.4%,10.4%,-3.9%,-1.4%
CCN(CC)CCN(C(=O)c1cc2ccccc2cc1OC)c1nc2ccc(F)cc2s1,u,-58.6*,u,18.4µM*,18.4µM*,u
COc1ccc(Nc2nc3ccccc3nc2NS(=O)(=O)c2cc(C)ccc2C)cc1,1.0%,x,x,x,x,x
COc1cccc(C(C(=O)NCc2ccco2)N(C(=O)Cn2nnc3ccccc32)C2CC2)c1OC (configuration not stated),0.8%,7.0,12.7%,11.3%,18.4µM*,13µM*
C[C@@]12CCC3[C@@](CCC4[C@@]3(C)CCC[C@@]4(C)C(=O)NC3CCCCC3)(CC1=O)C2 (some centres not stated),-13.6%,11.6,3.9%,1.5%,18.4µM*,23.1µM*
COc1ccc(CN(C)C2CCc3ccccc32)cc1 (configuration not stated),19.5%[176 µM],x,x,x,x,x
O=C(NCc1cccc(Cl)c1)c1ccc(NC(=O)N2CC3CCCN3c3ccccc32)cc1 (configuration not stated),u,x,x,x,23.1µM*,13µM*
CCN(Cc1ccc2c(c1)OCO2)C(=O)c1cc(=O)c2cc(C)ccc2o1,-2.8%,x,x,x,x,x
COc1ccc([N+](=O)[O-])cc1N(CC(O)CN(C)C)S(=O)(=O)c1ccc(C)cc1 (configuration not stated),1.6%,4.3,3.0%,-11.2%,-1.5%,-10.2%
CC(C)c1ccccc1NC(=S)NN(Cc1ccccc1)c1ccccc1,u,u,-15.2%,-29.0%,u,u
CC(C(=O)NC(=O)NC1CCCCC1)N1CCN(C(c2ccccc2)c2ccccc2)CC1 (configuration not stated),u,2.8,6.1%,-1.5%,23.1µM*,14.6µM*
Cc1ccc(Nc2nnc(SCC(=O)Nc3cccc(S(=O)(=O)NC4=NCCCCC4)c3)s2)c(C)c1,1.8%,u,-0.4%,-10.1%,u,25.9µM*
C#CCOCCOCCOCCNc1nc(N2CCN(C(=O)CCCCCCCCCCNC(=O)[C@H](CO)n3cc(CCCSC)nn3)CC2)nc(N2CCN(C(=O)CCCCCCCCCCNC(=O)[C@H](CCCN=C(N)N)n3cc(C[C@@H](C)CC)nn3)CC2)n1,x,-102.7*,u,u,u,23.1µM*
Cc1ccc(NC(=O)Cn2cc(C(=O)C3CC3)c3ccccc32)cc1,-1.2%,7.3,-2.0%,-9.5%,-8.3%,1.0%
c1ccc(-c2csc(Nc3ccc4c(c3)OCCO4)n2)cc1,u,-0.5,1.2%,-2.1%,14.6µM*,u
